Only some compounds are listed: those with a hit (about 4.1% of all), similar ones and a draw of the others.
hgDAF12 agonist: activates the H. glycines DAF-12 receptor ligand-binding domain | HEK293 GAL4-hgDAF12 UAS-luciferase reporter, agonist luminescence; normalized to butyrate control | activation, % at 6.8 µM | 370,000 tested, 1.8% active;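 active = activation above a cutoff set at the mean of all screened compounds plus 3 SD, cut at about 10% in these data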
DAX1 inh-1: blocks DAX1 repression of SF-1 activated StAR promoter | 370,000 tested, 1.1% active | HEK293T StAR-luciferase reporter, SF-1/DAX-1 repression relief | inhibition, % at 6.8 µM | AID 652010;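 active = inhibition above the mean over all tested compounds plus 3 SD, cut at about 3.6% in these data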;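 note: higher inhibition means more luminescence from relief of DAX-1 repression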
ssDAF12 agonist: activates DAF-12 receptor from parasite S. stercoralis. HEK293 ssDAF-12/GRIP1 lit1-tk-luc reporter, luminescence; % of 3 µM dafachronic acid response. activation, % at 6.8 µM. 370,000 tested, 1% active. AID 652126;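 active = activation above the mean over all tested compounds plus 3 SD, cut at about 0.9% in these data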
DAX1 inh-2: NR0B1 (DAX1) inhibition; 340,000 tested, 0.99% active; HEK293 Gal4-DAX1 luciferase reporter, luminescence; inhibition, % at 6.75 µM; AID 504766;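 active = inhibition above the mean over all tested compounds plus 3 SD, cut at about 4.2% in these data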;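 note: inhibition shows as a rise in luminescence from relieved DAX1 repression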
Target sequence (P51843 207-470 limits assumed): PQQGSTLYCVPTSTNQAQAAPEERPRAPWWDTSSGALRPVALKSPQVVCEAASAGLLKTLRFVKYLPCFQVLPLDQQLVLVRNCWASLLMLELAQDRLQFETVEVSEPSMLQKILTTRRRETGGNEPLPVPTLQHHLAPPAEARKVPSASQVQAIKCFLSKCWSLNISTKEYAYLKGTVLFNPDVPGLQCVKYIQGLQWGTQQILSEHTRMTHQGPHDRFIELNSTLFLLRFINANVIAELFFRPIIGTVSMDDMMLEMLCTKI
hcDAF12 agonist: activates DAF-12 receptor from parasite H. contortus | HEK293 hcDAF-12 lit1-tk-luc reporter, luminescence; 0% DMSO, 100% Δ7-dafachronic acid | 370,000 tested, 1.4% active | activation, % at 6.8 µM | AID 652067;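 active = activation above the mean of all tested compounds plus 3 SD, cut at about 5.5% in these data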
LXR ag: counter-screen for hcDAF-12 agonists: agonists of human LXR-beta; 3,400 tested, under 10 active; AID 743027; activation, % at 6.8 µM; shares compounds with hcDAF12 agonist; HEK293 Gal4-LXR tk-luc reporter, luminescence, 24 h; normalized: DMSO 0%, positive control 100%;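 active = mean percent activation of the reporter above a cutoff set as the average over tested compounds plus their standard deviation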
hcDAF12 conf: confirmation of H. contortus DAF-12 agonists. shares compounds with hcDAF12 agonist. HEK293 hcDAF-12 lit1-tk-luc reporter, luminescence; % of Δ7-dafachronic acid response. activation, % at 6.8 µM. 3,400 tested, 61% active. AID 743032;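 active = mean activation across triplicate tests above the threshold derived from the earlier primary screen, cut at about 5.5% in these data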
hgDAF12 conf: hgDAF-12 agonism, confirmation assay. shares compounds with hgDAF12 agonist. HEK293 GAL4-hgDAF12 luciferase reporter, agonist mode; percent of butyrate response. activation, % at 6.8 µM. 3,300 tested, 80% active. AID 743050;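 active = mean activation over triplicate wells above the hit cutoff derived from the earlier primary screen, cut at about 11% in these data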
LXR ag 2: activates human LXR-beta, counter-screen for DAF-12 agonists; shares compounds with hgDAF12 agonist; activation, % at 6.8 µM; 3,300 tested, under 10 active; HEK293 Gal4-LXR luciferase reporter, 24 h;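 active = mean activation of the triplicate above a set limit carried over from the primary screen, none filed active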
A number is an active result; - = inactive; . = no result shown.

SMILES	hgDAF12 agonist	DAX1 inh-1	ssDAF12 agonist	DAX1 inh-2	hcDAF12 agonist	hgDAF12 conf	LXR ag 2	others
Cc1ccc(-c2nc3ccccc3[nH]2)s1	20	3.8	1.9	-	7.9	19	-	LXR ag=-;hcDAF12 conf=8.2
CCn1c(/C=C\c2ccccc2C)nc2ccccc2c1=O	-	-	-	-	-	.	.
N/C(=N\OC(=O)c1cc(Br)ccc1Cl)c1ccccn1	21	3.7	3.8	-	16	23	-	LXR ag=-;hcDAF12 conf=15
COCCN(Cc1nc(-c2ccc(-c3ccccc3)cc2)oc1C)C(C)C	15	-	1.1	-	10	18	-	LXR ag=-;hcDAF12 conf=7.5
N#Cc1ccc(C(=O)Nc2ccc3ccccc3c2)cc1	20	-	-	-	7.9	22	-	LXR ag=-;hcDAF12 conf=-
Cc1ccc(C(=O)Nc2ccccc2Cl)cc1	13	-	1.2	7.1	12	16	-	LXR ag=-;hcDAF12 conf=7.3
CCOC(=O)N[C@@H](CC(C)C)C(=O)N1CCC[C@H]1C(=O)NCc1ccccc1	-	-	-	.	-	.	.
O=C(NCCSC1CCCCC1)c1ccccc1	-	-	-	-	-	.	.
CCOC(=O)c1sc(=NC(=O)c2ccco2)n(C)c1C	14	-	-	-	9.0	14	-	LXR ag=-;hcDAF12 conf=11
C/C(=N\Nc1nncc2ccccc12)c1ccc(O)cc1	16	-	-	-	7.0	-	-	LXR ag=-;hcDAF12 conf=-
COCc1c(C(=O)N/N=C(/C)c2ccc(OCc3ccccc3)cc2)nnn1-c1nonc1N	14	-	-	-	8.5	-	-	LXR ag=-;hcDAF12 conf=-
CC1=CN2C(=N)/C(=C/c3ccco3)C(=O)N=C2S1	16	4.0	1.6	-	10	12	-	LXR ag=-;hcDAF12 conf=-
Cc1ccc(OCC(=O)O/N=C(\N)c2ccccn2)cc1	15	3.8	-	-	-	14	-
CCSc1cc(C)nc2c(-c3ccccc3)cnn12	18	4.0	2.4	-	13	15	-	LXR ag=-;hcDAF12 conf=11
O=C(COc1ccc(F)cc1)c1ccc2c(c1)CCCC2	14	-	-	-	-	13	-
Cc1c(C(=O)O/N=C(\N)c2ccccn2)cccc1[N+](=O)[O-]	17	-	3.0	-	16	20	-	LXR ag=-;hcDAF12 conf=10
Cc1ccc(-n2c(SCC(=O)Nc3ccc(Oc4ccccc4)cc3)nnc2-c2cccc(C)c2)cc1	-	-	-	.	-	.	.
Cc1ccn2cc(-c3cccc(NS(C)(=O)=O)c3)nc2c1	14	-	-	-	-	11	-
Cc1ccc(NC(=O)c2ccc3ccccc3n2)nc1	16	3.8	3.5	-	16	20	-	LXR ag=-;hcDAF12 conf=17
CC(C)(C)c1ccc(C(=O)Nc2cc(Cl)c(Cl)cc2C(=O)O)cc1	-	.	-	.	-	.	.
Cc1[nH]c2ccccc2c1/C=C/c1nc2ccccc2c(=O)[nH]1	14	4.4	-	-	6.9	18	-	LXR ag=-;hcDAF12 conf=5.8
O=C1Nc2cc(C(=O)NCCN3CCCCCC3)ccc2S/C1=C/c1ccccc1F	-	-	-	-	-	.	.
CC(=O)C1=C(C)N(Cc2ccc(Br)cc2)C(=S)NC1c1ccc(F)cc1 (stereo not given)	-	-	-	.	-	.	.
Cc1nc2ccc(S(=O)(=O)NCC(=O)NCc3cccs3)cc2s1	-	-	-	.	-	.	.
Cc1ccc2cc(CCNC(=O)c3ccco3)c(=O)[nH]c2c1	-	-	-	-	-	.	.
SMILES	hgDAF12 agonist	DAX1 inh-1	ssDAF12 agonist	DAX1 inh-2	hcDAF12 agonist	hgDAF12 conf	LXR ag 2	others
COc1ccc2[nH]c3nc(SC(C)C)nnc3c2c1	21	3.9	1.5	-	14	-	-	LXR ag=-;hcDAF12 conf=9.1
Oc1[nH]c2ccccc2c1C1=NCCCC1	-	-	-	-	-	.	.
Cc1cc(C(=O)Nc2ccc3ccccc3c2)c(C)o1	18	-	1.7	-	8.5	21	-	LXR ag=-;hcDAF12 conf=11
CCOc1ccc(NC(=O)c2cccc3ccccc23)cc1	-	-	-	-	-	.	.
CCOc1ncccc1C(=O)Nc1nc(SC)ns1	14	-	-	-	6.9	11	-	LXR ag=-;hcDAF12 conf=6.1
O=[N+]([O-])c1ccccc1-c1nc(-c2ccc(Br)o2)no1	21	4.5	2.8	-	15	18	-	LXR ag=-;hcDAF12 conf=8.6
O=C(Nc1ccc2c(c1)OCCO2)c1cccc(Cl)c1	18	-	-	-	9.9	15	-	LXR ag=-;hcDAF12 conf=-
CC(c1ccccc1)N1CC[C@H]2C=CC[C@@H](C(=O)Nc3cccc(Cl)c3)[C@H]2C1=O (stereo not given in full)	-	.	-	.	-	.	.
Cc1cc2nn(-c3ccc(F)cc3)nc2cc1N	18	4.0	1.4	-	14	24	-	LXR ag=-;hcDAF12 conf=16
CCOC(=O)c1sc(NC(=O)c2cccs2)cc1C	15	-	-	-	-	14	-
O=C(Nc1ccc2ccccc2c1)c1ccccc1F	19	-	1.6	-	14	23	-	LXR ag=-;hcDAF12 conf=9.3
Clc1ccccc1-c1ncc(-c2ccccc2)o1	14	-	1.4	5.2	9.7	21	-	LXR ag=-;hcDAF12 conf=7.8
O=C(Nc1nccs1)c1cccc(N2C(=O)C3C4C=CC(C4)C3C2=O)c1 (stereo not given)	-	-	-	-	-	.	.
COc1ccc(C2=Nc3ccccc3N(C(=O)c3ccc4ncccc4c3)C2C(=O)NC2CCCC2)cc1 (stereo not given)	18	-	2.3	.	9.7	12	-	LXR ag=-;hcDAF12 conf=10
CC[n+]1c(/C=C/c2ccc(OC)c(OC)c2)ccc2ccccc21	17	-	1.1	4.4	9.3	18	-	LXR ag=-;hcDAF12 conf=9.7
O=C(CSc1nnc(-c2ccccc2)n1-c1ccc(Cl)cc1)c1ccc(Cl)cc1	-	-	-	.	-	.	.
CN1C(=O)C2C=CC1C1C(=O)N(c3ccccc3)C(=O)C21 (stereo not given)	17	4.0	-	-	9.5	-	-	LXR ag=-;hcDAF12 conf=6.2
Cc1cccc(NC(=S)NNC(=O)c2ccc3c(c2)OCO3)c1	18	3.9	-	-	-	13	-
O=S1(=O)N[C@@H](Cc2ccccc2)COc2cccc(NCCO)c21	-	-	-	.	-	.	.
COc1ccc(/C(N)=N/OC(=O)Cc2cccs2)cc1	-	-	-	-	-	.	.
O=C(Nc1ccc2c(c1)OCCO2)c1ccc(Cl)cc1Cl	13	-	-	-	8.0	19	-	LXR ag=-;hcDAF12 conf=8.0
Cc1nc2ccccc2c(=O)n1N	-	-	-	-	-	.	.
O=C(NCCN1CCc2ccccc2C1)C1CCN(S(=O)(=O)N2CCCCC2)CC1	-	-	-	-	-	.	.
O=[N+]([O-])c1cccnc1N/N=C/c1ccccc1O	15	3.8	-	-	9.2	-	-	LXR ag=-;hcDAF12 conf=-

Assay outcomes: PubChem BioAssay, The Scripps Research Institute Molecular Screening Center
